Most compounds without a hit are left out; they make up all but 6.5% or so of the library.
FMDV inh: blocks foot and mouth disease virus; Potency, µM (titrated, usually from 57.9 µM), for the others: at the highest dose activity change, negative = inhibition, actives largely listed as inhibitors; 1.2% of 410,000 active; AID 1159524; FMDV antiviral cell-based qHTS; calls by dose curve; tested in HEK293T cells; note: read-out not given here; potency is the fitted concentration of half-maximal effect; nearly all actives have a fitted effect of over 45% in size
HCMV inh: inhibitors of human cytomegalovirus. HFF cells, HCMV-luciferase reporter, 72 h; active compounds read low. activity change, negative = inhibition, % at 57.5 µM. 4.5% of 410,000 active. AID 1259415; in the data active = activity change below about -60%; inconclusive = no clear call, values can overlap the other calls; inactive = above about -39%
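Cell-based, HFFs, 1000 cells/well, 16 h 37C; cpds in DMSO + HCMV-luc, MOI 1 PFU/cell; 72 h 37C; OneGlo luminescence after 5 min RT; norm. to buffer vs Salinomycin 10uM.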
VACV mCherry inh: inhibitors of vaccinia virus infection (mCherry reporter signal); AID 720579; Vaccinia virus mCherry reporter infection, fluorescence; 0.63% of 310,000 active; Potency, µM (highest dose often 36.5 µM), without a hit: top-dose activity change, negative = inhibition, most hits filed as inhibitors; calls by dose curve; tested in A549 cells; note: potency is the fitted concentration of half-maximal effect; nearly all actives have a fitted effect of over 35% in size
Marburg entry inh: Marburg virus entry inhibition; Potency, µM (highest dose often 37.8 µM), for the others: top-dose activity change, negative = inhibition, hits mostly inhibitors; AID 540276; 1.8% of 300,000 active; Marburg virus pseudotyped entry inhibition, cell reporter; calls by dose curve; tested in HEK293 cells; note: potency is the fitted concentration of half-maximal effect
VACV Venus inh: inhibitors of vaccinia virus (Venus reporter); Vaccinia virus Venus reporter expression, fluorescence; Potency, µM (doses to about 36.5 µM), for the others: at the highest dose activity change, negative = inhibition, usual class: inhibitors; 0.46% of 330,000 active; calls by dose curve; tested in A549 cells; note: potency is the fitted concentration of half-maximal effect; nearly all actives have a fitted effect of over 30% in size
LASV entry inh: inhibitors of Lassa virus binding or cell entry; Lassa virus pseudotype entry inhibition, cell reporter; 1.2% of 300,000 active; AID 540256; Potency, µM (top dose mostly 37.9 µM), for inactives: at the highest dose activity change, negative = inhibition, most hits filed as inhibitors; calls by dose curve; tested in HEK293 cells; note: potency is the fitted concentration of half-maximal effect; nearly all actives have a fitted effect of over 50% in size
Active calls of the source: *; [ ] = remark or other dose. % is set by controls: 0 for no effect and ±100 for the full control effect.

Screening CCC(C)NS(=O)(=O)c1ccc(NC(=O)C(Sc2ccccc2)c2ccccc2)cc1 (stereo unspecified) returned FMDV inh -14%, HCMV inh -27, VACV mCherry inh inconclusive, Marburg entry inh inconclusive, VACV Venus inh inconclusive and LASV entry inh 13µM*.
COc1cccc(NC(=O)N(Cc2c[nH]c3ccccc23)C2CCCCC2)c1 was read as FMDV inh 13%, HCMV inh 40, VACV mCherry inh -9%, Marburg entry inh inconclusive, VACV Venus inh -8% and LASV entry inh -16%[46.1 µM].
CCc1ccc(C(=O)Nc2nc(C)cs2)s1 was read as FMDV inh inconclusive, HCMV inh -34, VACV mCherry inh -18%, Marburg entry inh inconclusive, VACV Venus inh -18% and LASV entry inh 1.3µM*.
O=C(CCCc1ccccc1)Nc1ccc2c(c1)OCCO2 was read as FMDV inh -11%, HCMV inh 147, VACV mCherry inh -8%, Marburg entry inh inconclusive, VACV Venus inh -2% and LASV entry inh 8.9µM*.
CC(NC(=O)c1ccc(Cl)cc1Cl)C(c1ccccc1)N1CCOCC1 (stereo unspecified) was read as FMDV inh 14%, HCMV inh -66*, VACV mCherry inh -11%, Marburg entry inh 7%[46.1 µM], VACV Venus inh -7% and LASV entry inh 14%.
CCOc1ccccc1NC(=S)NC(=O)C1CC1 was read as FMDV inh -16%, HCMV inh -64*, VACV mCherry inh -15%, Marburg entry inh 12%, VACV Venus inh -23% and LASV entry inh inconclusive.
`CCN1CCN(c2ccc(NC(=O)c3ccc4c(c3)[nH]c(=O)n4Cc3ccc(OC)cc3)cc2)CC1` gave FMDV inh -10%, HCMV inh inconclusive, VACV mCherry inh inconclusive, Marburg entry inh 7.9µM*, VACV Venus inh inconclusive and LASV entry inh inconclusive.
`CC(=O)Nc1ccc(-c2ccnc3c2CC(C(=O)NCc2ccccc2)O3)cc1` (stereo unspecified) gave FMDV inh -20%, HCMV inh -64*, VACV mCherry inh -15% and VACV Venus inh inconclusive.
CN(C)/C=C(\C#N)C(=O)N/N=C/c1ccccc1 was read as FMDV inh 27%, HCMV inh 91, VACV mCherry inh -3%, Marburg entry inh inconclusive, VACV Venus inh -7% and LASV entry inh inconclusive.
O=C(c1cc2ccccn2n1)N1CCN(c2cccc(C(F)(F)F)c2)CC1 was read as FMDV inh inconclusive, HCMV inh -68*, Marburg entry inh 0% and LASV entry inh -5%.
CSc1ccc(NC(=O)Nc2cccn(Cc3ccccc3F)c2=O)cc1 was read as FMDV inh -14%, HCMV inh -81*, VACV mCherry inh inconclusive and VACV Venus inh inconclusive.
Screening COC(=O)N[C@@H](c1ccc(Br)cc1)C(C(=O)OC)C(=O)OC returned Marburg entry inh inconclusive and LASV entry inh 9%[14.3 µM].
COc1ccc(/C=C2\Sc3ccc(C(=O)NC4CC4)cc3N(C)C2=O)cc1OC was read as FMDV inh inconclusive and HCMV inh -29.
C=CCn1c(O)c(N=NC(=O)CNC(=O)c2ccncc2)c2ccccc21 was read as FMDV inh 24%, HCMV inh 0, VACV mCherry inh -2%, Marburg entry inh -29%[46.1 µM], VACV Venus inh -24% and LASV entry inh -4%[46.1 µM].
For CC(C)C(=O)NC(=O)[C@@H]1CCCN1C(=O)C=Cc1ccccc1 the results were Marburg entry inh 1%[14.2 µM].
CCOC(=O)C1NC2CCC(OCC)CC2C1CCCN1C(=O)C2=C(CCCC2)C1=O (stereo unspecified) was read as Marburg entry inh -4%.
Screening CCOc1ccc(N2CC(NC(=O)C(=O)c3c[nH]c4ccccc34)CC2=O)cc1 (stereo unspecified) returned FMDV inh -14%, HCMV inh 149, VACV mCherry inh -2%, VACV Venus inh -9% and LASV entry inh -7%[46.1 µM].
`CN(Cc1ccccc1)c1ncnc2c1nnn2C` gave FMDV inh -8%, HCMV inh 2, VACV mCherry inh -15%, VACV Venus inh -4% and LASV entry inh 7%[46.1 µM].
